HPGD inh: HPGD (human) dehydrogenase inhibition. P15428. purified HPGD, NADH fluorescence kinetic, PGE2 substrate. Potency, µM, hits mostly inhibitors. 150,000 tested, 4.3% active. AID 894; active = well fitted inhibition curve with a large enough effect, not every such curve was filed as active; inconclusive = small, poorly fitted or top-dose-only effect, or another doubt; inactive = no such curve, though single readings can be large or run the other way
Target sequence (P15428 whole entry, looked up): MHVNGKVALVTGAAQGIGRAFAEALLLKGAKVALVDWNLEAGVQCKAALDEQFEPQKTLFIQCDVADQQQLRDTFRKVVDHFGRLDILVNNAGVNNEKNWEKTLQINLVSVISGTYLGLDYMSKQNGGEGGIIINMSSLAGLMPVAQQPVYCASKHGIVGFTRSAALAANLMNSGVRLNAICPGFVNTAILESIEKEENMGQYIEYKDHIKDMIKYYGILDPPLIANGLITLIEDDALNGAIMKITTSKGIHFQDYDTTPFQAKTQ
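20 nM HPGD preincubated 15 min at room temperature with compound in 50 mM Tris-HCl pH 8, 0.01% Tween 20. Started with 1 mM NAD+ and 30 uM prostaglandin E2; NADH fluorescence (360/450 nm) read 5 times over 30-s intervals, last minus first.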
IMPase Li cell: membrane-permeable IMPase blocker, potentiated with lithium | CHO-M1 cells, IP1 TR-FRET (IP-One), carbachol + lithium | Potency, µM (series often up to 59.4 µM), most hits filed as inhibitors | 210,000 tested, 0.35% active;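 note: IP1 builds up when IMPase is blocked and the TR-FRET signal falls; nearly all actives have a fitted effect of over 50% in size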
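Lithium-sensitised IP1 accumulation assay; M1-expressing CHO cells treated 30 min at 37C with compound. Competitive antibody detection by time-resolved FRET followed a 10 min room-temperature lysis step.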
Lamin A splicing: modulators of lamin A splicing; HeLa LMNA splicing GFP/RFP minigene ratio, 48 h; Potency, µM (titrated, usually from 46.1 µM), usual class: inhibitors; 200,000 tested, 0.01% active; active = well fitted inhibition curve with a large enough effect in the signal ratio, with a control signal flat, not every such curve was filed as active; inconclusive = small, poorly fitted or top-dose-only effect, or effect the other way, or a change in a side signal; the % refers to the signal ratio
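Read-out is the ratio of GFP to DsRed2 object intensity, acquired by 488 nm laser-scanning cytometry on HeLa lamin A-EGFP minigene reporter cells. Compound incubation 48 hrs at 37 °C in Opti-MEM with 2% FBS; DMSO 0.5% final.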
KinaseGlo FLuc: Kinase-Glo luciferase inhibition (counter-screen); 200,000 tested, 0.28% active; Kinase-Glo luciferase, ATP luminescence, 8 min; Potency, µM (titrated, usually from 38.3 µM), actives largely listed as inhibitors; note: nearly all actives have a fitted effect of over 60% in size
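Compounds were added to a substrate mix at pH 7.2 (50 mM imidazole, 10 uM ATP, within the enzyme's linear range), followed by Kinase-Glo detection reagent; luminescence was measured after 8 minutes at ambient temperature.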
ALDH1A1 block: ALDH1A1 (human) enzyme inhibition; AID 1030; 220,000 tested, 7.3% active; Purified ALDH1A1, NADH fluorescence, propionaldehyde substrate; Potency, µM (doses to about 75.3 µM), hits mostly inhibitors; active = well fitted inhibition curve with a large enough effect, not every such curve was filed as active; inconclusive = small, poorly fitted or top-dose-only effect, or another doubt; inactive = no such curve, though single readings can be large or run the other way
Of the large screens only hits and unclear results are named; the others gave an inactive call. In the library only some 9% were active in any assay of this set; here they are far more common. Unless noted, calls come from the whole dose curve; as a rule, active = well fitted curve in the direction sought with a large enough effect; inconclusive = small, poorly fitted or top-dose-only effect, or another doubt; inactive = no such curve, though single readings can be large; an effect the other way counts as inactive or inconclusive.

Cc1c(NC(=S)N/C(=N/S(=O)(=O)c2ccc(Cl)cc2)c2ccccc2)c(=O)n(-c2ccccc2)n1C	ALDH1A1 block 8.9µM (no result: HPGD inh, IMPase Li cell, Lamin A splicing, KinaseGlo FLuc)
Cc1n[nH]c(C)c1SCC(=O)Nc1ccc(F)cc1	none
Cc1cc(C)c(OCC(=O)Nc2nc(-c3ccccn3)cs2)c(C)c1	Lamin A splicing inconclusive, ALDH1A1 block inconclusive (no result: HPGD inh)
CCCCC(=O)O[C@]1(C(=O)CO)[C@H](C)C[C@H]2[C@@H]3CCC4=CC(=O)C=C[C@]4(C)[C@@]3(F)[C@@H](O)C[C@@]21C	none (no result: Lamin A splicing)
COc1ccc(Cl)cc1NC(=O)CCc1ccccc1	none
CC(/C=C1\N=C(SCc2ccccc2)SC1=O)=C\c1ccccc1	ALDH1A1 block 22µM
COC(=O)C(C)N1C(=O)S/C(=C\c2cc(C)n(-c3ccccn3)c2C)C1=O (centres undefined)	ALDH1A1 block 22µM
CCOc1ccccc1N(CC(=O)N1CCOCC1)S(=O)(=O)c1ccc(SC)cc1	ALDH1A1 block 8.9µM
Cc1cc(C)c(-n2[nH]nnc2=S)c(C)c1	ALDH1A1 block 22.4µM (no result: HPGD inh, IMPase Li cell, Lamin A splicing, KinaseGlo FLuc)
Cc1cccc(S(=O)(=O)Nc2cccc(-c3ccc(N4CCCCC4)nn3)c2)c1	none (no result: HPGD inh, IMPase Li cell, KinaseGlo FLuc, ALDH1A1 block)
COC(=O)c1c(NC(=O)Cc2cccs2)sc2c1CCC(C)C2 (centres undefined)	HPGD inh 12.6µM, ALDH1A1 block 14.1µM
O=C(CCS(=O)(=O)c1cc(Br)cc2c1N(C(=O)C1CC1)CC2)NCc1ccco1	ALDH1A1 block 11µM
CCC1(C)NC(=O)N(CC(=O)N2N=C(c3ccccc3)CC2c2ccc(OC)cc2)C1=O (centres undefined)	none (no result: HPGD inh, IMPase Li cell, KinaseGlo FLuc)
Cc1nonc1C1CCCN1Cc1cn[nH]c1-c1ccc2c(c1)OCO2 (centres undefined)	ALDH1A1 block 15.8µM (no result: HPGD inh, IMPase Li cell, Lamin A splicing, KinaseGlo FLuc)
O=C(CCCCl)NC(=S)Nc1ccc(CN2CCOCC2)cc1	ALDH1A1 block 20µM (no result: HPGD inh, IMPase Li cell, Lamin A splicing, KinaseGlo FLuc)
Cc1c(C(=O)N(C)C)sc2c1c(=O)n(-c1ccc(F)cc1)c(=O)n2Cc1cc(=O)n2ccccc2n1	none (no result: HPGD inh, IMPase Li cell, KinaseGlo FLuc, ALDH1A1 block)
O=C(CCN1CCCCC1)c1ccc2c(c1)OCCO2	ALDH1A1 block 0.1µM
COc1ccc(C2=NOC(CN3C(=O)c4ccccc4S3(=O)=O)C2)cc1 (centres undefined)	HPGD inh 25µM, ALDH1A1 block inconclusive
C/C(Cc1ccccc1)=N\NC(=O)c1ccc(F)cc1	ALDH1A1 block inconclusive
COc1ccc(N2CCN(c3csc4ccc(Cl)cc4c3=O)CC2)cc1	none (no result: HPGD inh, IMPase Li cell, KinaseGlo FLuc, ALDH1A1 block)
O=C(CCN1CCC(c2ccccc2)C1)c1ccccc1 (centres undefined)	Lamin A splicing inconclusive, ALDH1A1 block 1.41µM
Cc1cc(SCC(=O)NCCC2=CCCCC2)nc2ccccc12	HPGD inh 25.1µM
CC1CCN(S(=O)(=O)c2cc([N+](=O)[O-])ccc2Cl)CC1	ALDH1A1 block 3.55µM (no result: HPGD inh, Lamin A splicing)
Cc1ccccc1NC(=O)COc1ccc2c(c1)OC(C)(C)CC2=O	ALDH1A1 block 14µM (no result: HPGD inh, IMPase Li cell, Lamin A splicing, KinaseGlo FLuc)
Cc1cnnn1-c1ccc(C(=O)CCl)cc1	HPGD inh inconclusive, ALDH1A1 block 0.89µM
C[C@@H](C(=O)N1CCN(C(=O)OC(C)(C)C)CC1)n1cc(CCC(=O)O)nn1	none (no result: HPGD inh, Lamin A splicing, KinaseGlo FLuc)
CC(C)CC(=O)N/C(N)=N/c1nc2ccccc2o1	none (no result: HPGD inh, IMPase Li cell, Lamin A splicing, KinaseGlo FLuc)
COc1ccc(CCn2c(SCC(=O)Nc3cc(C)on3)nc3ccccc3c2=O)cc1OC	none
CC(=O)Nc1ccc(C(=O)CSc2ncn(-c3ccccc3)n2)cc1	HPGD inh 13µM, ALDH1A1 block inconclusive
CC1Cc2ccccc2N1C(=O)COC(=O)CNC(=O)c1ccc(Br)o1 (centres undefined)	ALDH1A1 block 28.2µM
Cc1noc(C)c1C(=O)N1CCC2(CC1)CN(c1cccc(-c3ccccc3)c1)C2	HPGD inh inconclusive, ALDH1A1 block inconclusive (no result: Lamin A splicing)
Cc1cc(C(=O)N[C@H](c2ccccc2)[C@@]2(C)C[C@@H]2[C@@H](C)C(=O)Nc2ccc3ccccc3c2)n(C)n1	Lamin A splicing inconclusive, ALDH1A1 block 15.8µM
COc1ccc(C)cc1NC(=O)C(Sc1nncn1C)c1ccccc1 (centres undefined)	none (no result: HPGD inh, Lamin A splicing)

Screens (PubChem)
